The structures appear in SMILES notation. Values joined by “and” are separate entries in the source; they are usually repeats but may differ in a detail not shown here. Equal values may be shown once. This is part of a sample that, as a whole, favours compounds with a hit. Of some 83,000 tested, about 20% had one in any assay.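 How to read the values: 0–100, growth inhibition (40 = 60% inhibited); 0, no net growth; -100 to 0, cell death (-40 = 40% of starting cells died; -100 = all dead).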 Active and inactive are the calls of the source. Rule for the calls: active = growth percent below 10; inactive = the rest.

The test system of the first assay is TK-10 renal. The experiment in a line: NCI-60 one-dose screen, 48 h (100 = growth as untreated, 0 = no growth, -100 = all killed). To be noted: 10 µM unless noted.
`O=C(CCc1ccc(O)cc1)N/N=C/c1cc(Br)ccc1O`: the growth is 88.9% (inactive).

On to `CC(=O)Oc1cc(C(=O)O)cc(OC(C)=O)c1OC(C)=O`, for which the growth was 115% (inactive) and 102% (inactive).

In the case of `Cn1c(=O)c2[nH]c(CCCCCCCCc3nc4ccccc4[nH]3)nc2n(C)c1=O`, the growth is 84% (inactive) and 90.3% (inactive).

Turning to `O=C1c2ccccc2C(=O)N1/N=C/c1ccc2c(c1)OCO2`, the growth is 102% (inactive).

On to `S=C1SCN(Cc2ccccc2)CN1Cc1ccccc1`, for which the growth was 75.2% (inactive).

With `Cc1ccc(-c2noc(CC(=O)c3ccc([N+](=O)[O-])cc3)n2)cc1`, the growth was 115% (inactive).

In the case of `Oc1ccc(/C=C/c2ccccc2)cc1`, the growth is 92.9% (inactive) and 65.1% (inactive).

Take `CC(=O)C(/C=N/C(N)=O)=C(/C)O`: the growth is 105% (inactive).

Turning to `COC(=O)c1nc(N)nc(C(=O)OC)c1C(=O)c1ccc(OC)cc1`, the growth was 105% (inactive) and 92.8% (inactive).

Regarding `Cc1cc(O)c2c(c1)C(=O)c1cc(O)cc(O)c1C2=O`, the growth is 104% (inactive) and 95.4% (inactive).

For `C#CCN(C)Cc1ccccc1`, the growth is 101% (inactive) and 231% (inactive).

For the molecule `CCN(CC)CCCC(C)Nc1ccnc2cc(Oc3ccccc3)ccc12` (stereo unspecified), the growth is 91.3% (inactive).

Regarding `COc1ccccc1NC(=O)OCC#CCOC(=O)Nc1ccccc1OC`, the growth is 99.2% (inactive) and 91.2% (inactive).

In the case of `Cc1cc(O)c(C(C)C)cc1S(=O)(=O)O` (tested in a mixture with another compound), the growth is 87.8% (inactive) and 33.8% (inactive) and 132% (inactive).

`Oc1c(CN2CCCCC2)ccc2cccnc12`: the growth is 40.8% (inactive) and 48.7% (inactive).

In the case of `NS(=O)(=O)c1cc2c(cc1Cl)NC(C(Cl)Cl)NS2(=O)=O` (stereo unspecified), the growth is 98.5% (inactive) and 121% (inactive).

In the case of `COc1cc2nc(N3CCN(C(=O)C4COc5ccccc5O4)CC3)nc(N)c2cc1OC` (stereo unspecified), the growth was 86.4% (inactive) and 88.4% (inactive).

The subject of the next assay is ACHN renal. Described as above. To be noted: 10 µM unless noted.
Take `O=C(O)C1(C(=O)O)CCC1.[NH2-].[NH2-].[Pt+2]`: the growth is 96.4% (inactive) and 103% (inactive).

With `CC1(C)[C@@H](OC(=O)CCC(=O)O)CC[C@]2(C)[C@H]3C(=O)C=C4[C@@H]5C[C@@](C)(C(=O)O)CC[C@]5(C)CC[C@@]4(C)[C@]3(C)CC[C@@H]12`, the growth is 103% (inactive) and -79.6% (active).

With `CCNC(=O)Nc1ccc(-c2nc3c(c(N4CCOC[C@@H]4C)n2)CCN(C2COC2)C3)cc1`, the growth was 34.6% (inactive) and 7.24% (active).

For the molecule `O=C1C2=C(C(=O)c3ccccc31)C(O)(S(=O)(=O)O)C(O)(S(=O)(=O)O)C1N=CC=CC21` (stereo unspecified), the growth is 36.3% (inactive) and 32.8% (inactive).

Take `COc1ccc2c(=O)cc(-c3ccccc3)[nH]c2c1`: the growth is 54.4% (inactive) and 51.9% (inactive).

As for `COc1cc(Nc2nc3ccccc3nc2NS(=O)(=O)c2ccc(NC(=O)c3ccc(C)c(OC)c3)cc2)cc(OC)c1`, the growth is 53.1% (inactive) and 1.39% (active).

Take `COc1cc(-c2nccc3cc4c(cc23)OCO4)cc(OC)c1OC`: the growth is 36.2% (inactive) and 40.2% (inactive).

As for `CCN(CC)CCC(CNc1ccnc2cc(Cl)ccc12)c1ccc(OC)cc1` (stereo unspecified), the growth is 37.5% (inactive) and 33.3% (inactive).

As to `CC(=O)Nc1ccc(O)cc1`, the growth was 100% (inactive) and 104% (inactive).

Turning to `c1ccc2c(CC3=NCCN3)cccc2c1`, the growth was 102% (inactive) and 116% (inactive).

For `Cc1nn(-c2ccc(Cl)cc2)c2ncnc(N/N=C/c3ccccc3O)c12`, the growth is 16.5% (inactive) and 5.9% (active).

Turning to `CCN(CC)C(=S)SSC(=S)N(CC)CC`, the growth was 71.1% (inactive) and 101% (inactive).

As for `Nc1nc(SC/C=C/CCl)c2[nH]cnc2n1`, the growth is 110% (inactive) and 101% (inactive).

In the case of `CC1CCCC(=O)O1` (stereo unspecified), the growth was 99.2% (inactive) and 100% (inactive).

`c1ccc(NCc2ccc3c(c2)OCO3)cc1`: the growth was 109% (inactive) and 97.4% (inactive).

With `CN(Cc1ccccc1)Cc1ccccc1`, the growth was 108% (inactive).

Turning to `O=[N+]([O-])c1ccc(N/N=C\c2cc(Br)ccc2O)nc1`, the growth is 4.98% (active) and 10.6% (inactive).

With `O=C(Nc1ccc(Br)cc1)c1cc(Br)ccc1O`, the growth was 9.36% (active) and -2.71% (active).

In the case of `CN(C)c1ccc(C(=C2C=CC(=[N+](C)C)C=C2)c2ccccc2Cl)cc1`, the growth was 1.56% (active) and -64% (active).

For `O=C(Cc1cccc2ccccc12)N/N=C/c1ccc2c(c1)CCC2`, the growth is 83.4% (inactive).

Take `O=C(O)C1C2C=CC(C2)C1C(=O)O` (stereo unspecified): the growth was 111% (inactive) and 33.6% (inactive) and 97.6% (inactive).

As to `COc1cc(C(=O)c2ccc3c(c2)OCO3)cc(OC)c1OC`, the growth is 39.4% (inactive) and 48.1% (inactive).

As to `O=C(CCc1ccc(O)cc1)N/N=C/c1cc(Br)ccc1O`, the growth was 27% (inactive).

For `CC(=O)Oc1cc(C(=O)O)cc(OC(C)=O)c1OC(C)=O`, the growth was 112% (inactive) and 98.3% (inactive).

On to `Cn1c(=O)c2[nH]c(CCCCCCCCc3nc4ccccc4[nH]3)nc2n(C)c1=O`, for which the growth is 61.1% (inactive) and 69% (inactive).

Regarding `O=C1c2ccccc2C(=O)N1/N=C/c1ccc2c(c1)OCO2`, the growth was 94.2% (inactive).

For the molecule `S=C1SCN(Cc2ccccc2)CN1Cc1ccccc1`, the growth was 84.5% (inactive).

With `Cc1ccc(-c2noc(CC(=O)c3ccc([N+](=O)[O-])cc3)n2)cc1`, the growth is 103% (inactive).

With `Oc1ccc(/C=C/c2ccccc2)cc1`, the growth was 17.3% (inactive) and 16.2% (inactive).

Regarding `CC(=O)C(/C=N/C(N)=O)=C(/C)O`, the growth was 99.8% (inactive).

Turning to `COC(=O)c1nc(N)nc(C(=O)OC)c1C(=O)c1ccc(OC)cc1`, the growth was 104% (inactive) and 52.9% (inactive).

For `Cc1cc(O)c2c(c1)C(=O)c1cc(O)cc(O)c1C2=O`, the growth was 87.8% (inactive) and 88.8% (inactive).

As for `C#CCN(C)Cc1ccccc1`, the growth is 97.5% (inactive) and 105% (inactive).

As to `CCN(CC)CCCC(C)Nc1ccnc2cc(Oc3ccccc3)ccc12` (stereo unspecified), the growth is 73.6% (inactive) and 80.6% (inactive).

For the molecule `COc1ccccc1NC(=O)OCC#CCOC(=O)Nc1ccccc1OC`, the growth is 104% (inactive) and 100% (inactive).

As to `Cc1cc(O)c(C(C)C)cc1S(=O)(=O)O` (tested in a mixture with another compound), the growth was 91.8% (inactive) and 10.8% (inactive) and 92.4% (inactive).

With `Oc1c(CN2CCCCC2)ccc2cccnc12`, the growth was 7.15% (active) and 9.28% (active).

With `NS(=O)(=O)c1cc2c(cc1Cl)NC(C(Cl)Cl)NS2(=O)=O` (stereo unspecified), the growth was 96.7% (inactive) and 92.4% (inactive).

As for `COc1cc2nc(N3CCN(C(=O)C4COc5ccccc5O4)CC3)nc(N)c2cc1OC` (stereo unspecified), the growth is 121% (inactive) and 92.4% (inactive) and 98.8% (inactive).

(Values after PubChem BioAssay (NCI).)
